Results filed as inconclusive are left out. Calls of active or inactive are those of the source. The calls were made as follows, unless noted: active = hit-call score of the fitted dose curve at least 0.9, where 1 is the maximum; inactive = score below 0.9.
Key:
[1] = CCTE_Harrill_HTTr_Viability_MCF7: CCTE's 6-hour Cell Viability Assessment for the High-Throughput Transcriptomics (HTTr) Platform, in MCF-7 cells cultured in DMEM + 10% fetal bovine serum, Harrill Lab (AID 2284010)
Procedure, shortened: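 PI exclusion, high-content imaging; 8-pt dilution series, 6 h exposure; bidirectional fit vs DMSO (neg. ctrl/baseline); gain of signal = loss of membrane integrity.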

[2] = CCTE_Harrill_HTTr_Apoptosis_MCF7: CCTE's 6-hour Apoptosis Assessment for the High-Throughput Transcriptomics (HTTr) Platform, in MCF-7 cells cultured in DMEM + 10% fetal bovine serum, Harrill Lab (AID 2284011)
Procedure, shortened: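 Cells are dosed with test chemicals at eight concentrations and imaged 6 hours later for caspase-3/7 activity using a green fluorogenic detection reagent. Activity is fitted in both directions against DMSO controls.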

[3] = CCTE_Harrill_HTTr_CellCount_MCF7: CCTE's Cell Proliferation Assessment for the High-Throughput Transcriptomics (HTTr) Platform, Harrill Lab (AID 2284012; active = hit-call score of the fitted dose curve at least 0.9, where 1 is the maximum;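 also: count of Hoechst-stained nuclei per well by high-content imaging in MCF-7 cells; cells exposed to compound for six hours; intended direction is loss of nuclei count meaning fewer cells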)
Procedure, shortened: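 Readout: Hoechst nuclear count by high-content imaging. MCF-7, 8-point dilution series, 6 h exposure. Bidirectional fit vs DMSO baseline.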

[4] = CCTE_Shafer_MEA_acute_burst_number: CCTE's Neural Acute Assay for Single-Electrode Bursts, Shafer Lab (AID 2284013)
Procedure, shortened: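 Primary rat cortical neurons on 16-electrode MEA wells, DIV 13 or 15, exposed to compound (0.03-40 uM; ≥3 wells); 40-min recordings at 37 C before and after treatment. Burst count expressed as percent change from baseline, DMSO as negative control.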

[5] = CCTE_Shafer_MEA_acute_burst_duration_mean: CCTE's Neural Acute Assay for Mean Burst Duration, Shafer Lab (AID 2284014);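 also: hits are decreases in mean burst duration relative to DMSO controls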
Procedure, shortened: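 Mean burst duration was compared between a 40 min baseline and a 40 min recording in the presence of compound (0.03-40 uM, 37 C), giving percent change per well. Cultures were rat cortical neurons at DIV 13 or 15; wells needed ≥10 active electrodes.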

[6] = CCTE_Shafer_MEA_acute_per_burst_spike_number_mean: CCTE's Neural Acute Assay for Average Number of Spikes Per Burst, Shafer Lab (AID 2284015);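 also: hits are decreases in mean spikes per burst versus baseline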
Procedure, shortened: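 Primary rat cortical neurons on 48-well MEA plates, treated on DIV 13 or 15 at 0.03-40 uM. Spontaneous activity recorded 40 min before and 40 min after compound at 37 C; percent change in mean spikes per single-electrode burst per well, fitted in the loss direction versus DMSO.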

[7] = CCTE_Shafer_MEA_acute_burst_percentage_std: CCTE's Neural Acute Assay for Standard Deviation of Burst Percentage, Shafer Lab (AID 2284018);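 also: fitted in the negative direction so actives lower burst percentage SD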
Procedure, shortened: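 Value is percent change from baseline in the across-electrode SD of spikes-in-bursts percentage, wells with >/= 10 active electrodes. Acute 40-min exposure to 0.03-40 uM on DIV 13 or 15 rat cortical cultures, recorded at 37 C after 40-min baseline.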

[8] = CCTE_Shafer_MEA_acute_per_network_burst_spike_number_mean: CCTE's Neural Acute Assay for Average Number of Spikes in a Network Burst, Shafer Lab (AID 2284019)
Procedure, shortened: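 Percent change from baseline in mean spikes per network burst, spikes detected at 8x rms noise. Each compound at 0.03-40 uM in at least three wells of rat cortical cultures, recorded 40 min before and 40 min during exposure.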

[9] = CCTE_Shafer_MEA_acute_per_network_burst_spike_number_std: CCTE's Neural Acute Assay for Standard Deviation of Number of Spikes in a Network Burst, Shafer Lab (AID 2284020);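 also: fitted for decrease in spike-number SD versus DMSO so actives lower it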
Procedure, shortened: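 Endpoint: percent change from 40 min baseline in standard deviation of spikes per network burst, after 40 min compound exposure (0.03-40 uM, 37 C). Cortical rat neurons on MEA at DIV 13 or 15; spikes detected at 8x rms noise, 300-5000 Hz band-pass.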

[10] = CCTE_Shafer_MEA_acute_per_network_burst_electrodes_number_mean: CCTE's Neural Acute Assay for Mean Number of Electrodes in a Network Burst, Shafer Lab (AID 2284021);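 also: curves fitted for decreases only so hits reduce electrodes per burst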
Procedure, shortened: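 Cultures of rat cortex neurons were exposed on DIV 13 or 15 to compounds at 0.03-40 uM in at least three wells each. Activity over 40 min before and 40 min after exposure at 37 C gave the percent change in electrodes per network burst.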

Measured: outcome

Nc1cc2c3c(c1)C(c1ccccc1)=N[C@@H](NC(=O)c1cccnc1)C(=O)N3CC2
inactive: [1] | [2]

CCCN(CCC)c1c([N+](=O)[O-])cc(C(C)C)cc1[N+](=O)[O-]
inactive: [1] | [2] | [3]

CCCCN(CCCC)SN(C)C(=O)Oc1cccc2c1OC(C)(C)C2
inactive: [1] | [2]

O=C(O)CF
inactive: [1] | [2] | [3]

CCCCOCC1CO1 (centres undefined)
inactive: [1] | [2] | [3]

CCN(CC)c1ccccc1
inactive: [1] | [2] | [3]

COP(=O)(O)OC
inactive: [1] | [2] | [3]

Nc1ccc([N+](=O)[O-])cc1Cl
inactive: [1] | [2] | [3]

CCOP(=S)(NC(C)C)Oc1ccccc1C(=O)OC(C)C (centres undefined)
inactive: [1] | [2] | [3]

CCCCOCCOP(=O)(OCCOCCCC)OCCOCCCC
inactive: [1] | [2]

CCCCN(CCCC)N=O
inactive: [1] | [2] | [3]

N#Cc1ccc(O)cc1
inactive: [1] | [2] | [3]

CCCCCCCc1ccc(O)cc1
inactive: [1] | [2]

O=P1(N(CCCl)CCCl)NCCCO1 (centres undefined)
inactive: [1] | [2] | [3]

CC(Cl)(Cl)C(=O)O
inactive: [1] | [2] | [3] | [4] | [5] | [6] | [7] | [8] | [9] | [10]

CCCCc1ccccc1
inactive: [1] | [2] | [3]

c1ccc2c(c1)sc1ccccc12
inactive: [1] | [2] | [3]

[N-]=[N+]=[N-]
inactive: [1] | [2] | [3] | [4] | [5] | [6] | [7] | [8] | [9] | [10]

— PubChem BioAssay (EPA / NIEHS)
